Rhodamine fluor: compound fluoresces in the rhodamine spectral region. Rhodamine-region fluorescence, 547/598 nm, Tris buffer; stronger effect = higher value. max dye-equivalent concentration, M. 59,000 tested, 0.05% active. AID 594; in the data active = max dye-equivalent concentration above about 11 nM; inconclusive = between about 1.1 nM and that limit
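Steps: pin-transfer compounds into pH 8.0 Tris (100 mM), hold 15 min at room temperature, image with a 547/598 nm filter pair, and convert intensities to rhodamine-equivalent concentration using a six-point on-plate rhodamine series.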
A647 autofl: compound fluoresces in the A647 spectral region | Compound fluorescence, A647 channel (570/671 nm), Tris buffer | max dye-equivalent concentration, M | 59,000 tested, under 10 active | AID 592;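 also: values scaled relative to a standard on each plate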
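Tris 100 mM pH 8.0; cpd + A647 stds pin-transferred; 15 min RT; CCD imager, ex 570/em 671. Output = A647-equivalent conc. per cpd conc.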
A488 fluor: compound fluoresces in the A488 spectral region; compound autofluorescence, A488 spectral region, dye equivalency; Compound Type: qHTS ECL - MLSMR; max dye equivalency, M; 59,000 tested, 0.1% active; AID 591
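Spectroscopic profiling in the A488 region: compounds in pH 8.0 Tris (100 mM), 15 min RT, CCD imaging with 480 nm excitation and 540 nm emission; responses normalized against A488 dye standards.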
Fluorescein fluor: compound autofluorescence in fluorescein spectral region | Compound autofluorescence, 480/540 nm, fluorescein-equivalent; stronger effect = higher value | max fluorescein-equivalent concentration, M | 59,000 tested, 0.91% active; in the data active = max fluorescein-equivalent concentration above about 10 nM; inconclusive = between about 1.1 nM and that limit
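Autofluorescence profiling; 100 mM Tris, pH 8.0; incubation 15 min at RT; ex/em 480/540 nm; result as fluorescein-equivalent concentration.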
TexasRed autofl: compound fluoresces in the Texas Red spectral region | Compound fluorescence, Texas Red channel, 547/618 nm; stronger effect = higher value | max dye-equivalent concentration, M | 59,000 tested, 0.06% active; in the data active = max dye-equivalent concentration above about 10 nM; inconclusive = between about 1.1 nM and that limit
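Pin-transferred compounds and Texas Red standards go into 100 mM Tris buffer, pH 8.0. After 15 min at room temperature, plates are imaged with 547/618 nm filters. Each value is a dye-equivalent concentration derived from the per-plate dye curve.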
Resorufin fluor: compound fluoresces in the resorufin spectral region; Compound fluorescence, resorufin region 547/598 nm, buffer; stronger effect = higher value; max dye-equivalent concentration, M; 59,000 tested, 0.04% active
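Intrinsic fluorescence profiled in the resorufin window (ex 547 nm, em 598 nm) after 15 min at room temperature in pH 8.0 Tris buffer (100 mM); responses normalized against a six-point resorufin standard series as dye-equivalent concentration.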
* = called active by the depositor; i = inactive; ? = inconclusive. Hits are enriched below; roughly 0.95% of the tested compounds scored in any of these assays. Unless noted, no rule for the calls is given here.

SMILES | Rhodamine fluor | A647 autofl | A488 fluor | Fluorescein fluor | TexasRed autofl | Resorufin fluor
O=C(NCc1ccc2[nH]c3c(c2c1)CCCC3)N1CCOCC1 | i | 1e-09 | i | 1.46e-08M* | i | i
CCN1C(=S)SC(=O)C1=C1C=C(C)OC(C)=C1 | i | 1e-09 | ? | 1.72e-07M* | ? | i
Cc1cc(C)n(-c2nc3c(c(=O)[nH]c(=O)n3C)n2Cc2ccccc2)n1 | i | 1e-09 | i | ? | i | i
COCCCNC(=O)C(C#N)c1nc2ccccc2nc1N1CCN(Cc2ccccc2)CC1 (stereo not drawn) | i | 3e-08 | i | i | i | i
C[C@@H](C(=O)O)c1ccc(C[C@@H]2CCCC2=O)cc1 | i | 2.5e-09 | i | ? | i | i
C=C1CC[C@@H](O)C/C1=C/C=C1\CCC[C@]2(C)[C@@H]1CC[C@H]2[C@@H](C)CCCC(C)C | i | 1e-09 | i | i | i | i
O=C(c1ccco1)N1CCN(c2nc3ccccc3n3nnnc23)CC1 | i | 4.25e-08 | i | 1.02e-08M* | ? | i
N#CCCn1c(=O)c(-c2cccs2)nc2cnc(N3CCOCC3)nc21 | i | 3.27e-08 | i | 1.3e-08M* | i | i
CCS(=O)(=O)CCSc1nc(C)cc(C)c1C#N | i | 1e-09 | i | i | i | i
N#CC1=C(N)N(c2ccccc2)C2=C(C(=O)CCC2)C1c1ccsc1 (stereo not drawn) | i | 2.9e-09 | i | i | i | i
O=C1c2ccccc2C(=O)c2c(NC3CCCCC3)ccc(Nc3ccc(S(=O)(=O)O)cc3)c21 | 1.2e-08M* | 3.33e-08 | i | ? | 6.07e-08M* | ?
CCC[C@@H]1O[C@@H]2C[C@@H]3[C@@H]4CCC5=CC(=O)C=C[C@@]5(C)[C@H]4[C@H](O)C[C@@]3(C)[C@@]2(C(=O)CO)O1 | i | 1.4e-09 | i | i | ? | i
Oc1cccc2ccc(SSc3ccc4cccc(O)c4n3)nc12 | i | 3.65e-08 | i | ? | i | i
CCOC(=O)C1CCCN(c2nc3ccccc3nc2C(C#N)C(=O)OCCOC)C1 (stereo not drawn) | i | 2.73e-08 | i | ? | i | i
CCOC(=O)C1CCCN(c2nc3ccccc3nc2C(C#N)C(=O)OCC)C1 (stereo not drawn) | i | 3e-09 | i | 1.09e-08M* | i | i
C=CCNC(=O)C(C#N)c1nc2ccccc2nc1N1CCN(Cc2ccccc2)CC1 (stereo not drawn) | i | 1e-09 | ? | 5.57e-08M* | i | i
N#CC1=C(N)C(C#N)(C#N)C(c2cccnc2)C2CCCC=C12 (stereo not drawn) | i | 3.65e-08 | ? | 4.84e-08M* | i | i
Cc1nnc2sc(-c3ccc(NC(=O)c4ccc(-c5ccc(Cl)cc5Cl)o4)cc3)nn12 | ? | 2.79e-08 | i | 1.22e-08M* | ? | ?
CCOC(=O)CN=C1CC(C)(C)CC2=C1Sc1ncnc(N(C)C)c1N2 | ? | 1e-09 | ? | 3.4e-08M* | i | ?
CCN1C(=O)C2(C(C#N)=C(N)Oc3cc(C)oc(=O)c32)c2ccccc21 (stereo not drawn) | i | 4.3e-09 | i | i | ? | i
Clc1nc(NCCc2ccccc2)c2ncn(-c3ccccc3)c2n1 | i | 1e-09 | i | i | i | i
CCCCCCCCCCCCCCCCCC(=O)O[C@H](CC(=O)O)C[N+](C)(C)C | i | 2.79e-08 | i | ? | i | i
COc1ccccc1/C=c1\sc2nc(-c3cccs3)nn2c1=O | i | 1e-09 | i | i | i | i
COc1ccc(-c2ccc(-c3noc(-c4ccccc4OC)n3)c(OC)n2)cc1 | i | 1e-09 | ? | 2.76e-08M* | i | i
CC(C)[C@@H]1OC(=O)C=CC=CC=CC=CC=CC[C@@H](O)[C@H](C)[C@@H](O)C[C@H](O)C[C@H](O)C[C@H](O)C[C@H](O)C[C@H](O)C[C@H](O)C=C[C@@H]1C | i | 8.6e-09 | i | i | ? | i
SMILES | Rhodamine fluor | A647 autofl | A488 fluor | Fluorescein fluor | TexasRed autofl | Resorufin fluor
O=S(=O)(Nc1nc2ccccc2[nH]1)c1ccc(Cl)cc1 | i | 5.77e-08 | i | i | i | i
CN(C)C=Nc1nonc1-c1ncn[nH]1 | i | 2.71e-08 | i | i | i | i
CCOC(=O)C1=C(C(C)=O)C(c2cccnc2)C(C#N)=C(N)O1 (stereo not drawn) | i | 3.04e-08 | i | i | ? | i
O=C1CN(/N=C\c2ccc([N+](=O)[O-])o2)C(=O)N1 | i | 2.4e-08 | ? | 1.61e-07M* | ? | i
COc1cccc(Cn2c(=O)c(-c3cccc(C#N)c3)nc3cnc(Nc4ccccc4)nc32)c1 | i | 3.07e-08 | i | 1.28e-08M* | i | i
CCOC(=O)CCSc1nc(C)cc(C(F)(F)F)c1C#N | i | 1e-09 | i | 1.48e-08M* | i | i
Cc1cc(C)c2c(=O)[nH]c(=O)n(Cc3ccccc3)c2n1 | i | 1.15e-08 | i | 1.32e-08M* | i | i
CC(=O)Nc1ccc(N=Cc2nc(-c3ccc(C)cc3)oc2O)cc1 | i | 1e-09 | i | 1.58e-08M* | i | i
Cc1cccc(-c2c3c(=O)n(C)c(=O)n(C)c3c3c(C)cc(C)nn23)c1 | i | 3.24e-08 | i | ? | i | i
COc1cc(Cn2c(N)c(C#N)c3nc4ccccc4nc32)cc(OC)c1 | i | 4.53e-08 | i | ? | i | i
N#CC(C(=O)NC1CC1)c1nc2ccccc2nc1N1CCCC1 (stereo not drawn) | i | 8.2e-09 | ? | 1.79e-07M* | ? | i
CN(C)C=Nc1c(Br)cc(Br)c2nonc12 | ? | 2.32e-08 | ? | 3.91e-08M* | ? | ?
CC#C[C@@]1(O)CC[C@@H]2[C@@H]3CCC4=CC(=O)CCC4=C3[C@@H](c3ccc(N(C)C)cc3)C[C@]21C | i | 3e-09 | i | i | i | i
CCOC(=O)c1n[nH]c2ccccc12 | i | 4.02e-08 | i | ? | i | i
Cc1nnc(SCc2ccccc2)n1N | i | 2.95e-08 | i | i | i | i
CCOn1c(=O)c(-c2cc3ccccc3o2)[n+]([O-])c2ccccc21 | i | 1.39e-08 | ? | 1.31e-07M* | i | i
Nc1ncnc2c1ncn2[C@@H]1O[C@@H](CO)[C@H](O)[C@@H]1O | i | 1.5e-09 | i | i | i | i
